The values that follow come from PubChem BioAssay.

Experiment [1] is described as follows: liver-stage malaria parasite growth inhibition, primary screen, cell-based, HepG2, luciferase luminescence, HepG2 viability (AID 624349; in the data active = parasite load remaining mostly below about 12%, no sharp cut-off; inactive = mostly above about 10%;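 note: 100% = mean of DMSO negative control wells on the same plate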). The conditions noted are these: P. berghei liver stage in HepG2, luciferase luminescence, concentration not given here; parasite load remaining: stronger effect = lower value; viability: measured here: HepG2 viability without parasites.

Experiment [2] is described as follows: Cy5 fluorescence interference with SSB-bound oligo, artefact control for HCV NS3 helicase inhibitor project, biochemical, NIH Clinical Collection, E. coli SSB (AID 743268).
Experiment [3] concerns Hepatitis C virus NS3 helicase. Nature of the experiment: HCV NS3 helicase inhibitors, primary screen, biochemical, fluorescence polarization, NIH Clinical Collection (AID 743270). The settings on record: NS3 helicase binding to Cy5-dT15 DNA, stronger effect = higher value, concentration not given here.
For experiment [4], the target named is Single-stranded DNA-binding protein (Escherichia coli (strain K12)) (UniProt P0AGE0). The experiment is described as follows: E. coli SSB displacement from DNA, counter-screen for HCV NS3 helicase inhibitor project, biochemical, fluorescence polarization, NIH Clinical Collection (AID 743271; in the data active = inhibition above about 28%). The conditions noted are these: stronger effect = higher value, concentration not given here. A general note: Counterscreens check selectivity or assay interference.

Experiment [5] is described as follows: fluorescence interference in NS3h assay format, artefact control for HCV NS3 helicase inhibitor project, biochemical, NIH Clinical Collection (AID 743272).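 Note: HCV NS3 helicase with a Cy5 labelled single stranded DNA probe.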 The settings on record: fluorescence interference counterscreen, stronger effect = lower value.
Experiment [6] has as its system Neuropilin-2 / VEGF-C interaction (human). Nature of the experiment: inhibitors of NRP2–VEGF-C binding, biochemical, microplate binding format, z-score (AID 743281). The conditions noted are these: microplate NRP2/VEGF-C binding assay; stronger effect = lower value.
Experiment [7] can be described thus: stimulators of nuclear beta-catenin in C2C12, primary screen, imaging, WNT3A-conditioned medium, mouse C2C12, NPC library (AID 1117326; in the data active = nuclear beta-catenin stimulation mostly above about 4.2%, no sharp cut-off; inactive = mostly below about 10%). The settings on record: stronger effect = higher value.
Experiment [8] in a line: stimulators of insulin release from INS-1E, primary screen, cell-based, 5 mM glucose, NPC library (AID 1117329;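 active = compound raises insulin release from rat beta cells at 5 mM glucose, no numeric limit stated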). The settings on record: rat INS-1E insulin secretion, at 10 µM, stronger effect = higher value.
Experiment [9] in a line: growth inhibition of GSK3B-pretreated HCT116 cells – cell-based, CellTiter-Glo, 0.2 to 20 µM (AID 1117336;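 active = compounds lowering colon cancer cell viability after pretreatment blocking the GSK3B kinase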). The conditions noted are these: HCT116 viability after GSK3B inhibitor, at 20 µM, stronger effect = higher value. On the technique in general: Cellular ATP, detected with luciferase, serves as a proxy for viable cell number.
Experiment [10] is described as follows: inhibition of endothelial tube formation, primary screen, imaging, VEGF stimulated, CD31 staining, tube area, NPC library (AID 1117340;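 active = compound that reduces growth-factor-driven endothelial tube area in a mixed cell culture, no cutoff stated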). The conditions noted are these: VEGF-stimulated ADSC/ECFC co-culture, at 10 µM, stronger effect = higher value.
A short description of experiment [11]: glucagon-like peptide 1 release enhancers, primary assay, NCI-H716 cell line, NPC library (AID 1117341;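 active = compound raises GLP1 secretion from the human gut endocrine cells, with no numeric limit stated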). The conditions noted are these: NCI-H716 cells, at 10 µM, stronger effect = higher value.
Experiment [12] is described as follows: HCT116 colon cancer cell growth inhibition, primary screen, CellTiter-Glo luminescence, NPC library (AID 1117342;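 active = compounds that lower survival of HCT116 colon cancer cells in the luminescence readout, no numeric limit stated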). The conditions noted are these: at 20 µM (top of the series).
A short description of experiment [13]: CellTiter-Glo luminescent readout of SW480 viability loss, NPC library primary (AID 1117343;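 active = compounds that lower viability of the colon cancer cells in the luminescence readout, with no numeric limit stated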). The conditions noted are these: CellTiter-Glo luminescence; at 20 µM (top of the series).
The nature of experiment [14]: decreased DLD-1 cellular survival, CellTiter-Glo luminescent readout, NPC compound collection, primary HTS (AID 1117346;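 active = compounds that lower survival of DLD-1 colon cancer cells in the luminescence readout, no cutoff given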). The conditions noted are these: DLD-1 viability, CellTiter-Glo luminescence; at 20 µM (top of the series).

“And” between values parts separate entries of the source, which are not always exact repeats. Equal values may be shown once. Some compounds were tested as several samples or in several runs, with calls that do not always agree. The source made the active and inactive calls. Unless noted, the rule behind the calls is not given here.

One may read the viability as a read-out of living cells in per cent, often relative to untreated cells. As usually defined, the inhibition is the drop in the measured response relative to a control, in per cent. Regarding `CC(C)[C@H](N)C(=O)OCCOCn1cnc2c(=O)[nH]c(N)nc21`, in [1], the parasite load remaining is 172% (inactive) and 103% (inactive) and 32.5% (inactive). The viability in [1] was 88% and 76.1% and 74%. Further, the fluorescence ratio is 1.06 (inactive) in experiment [2] and 1.03 (inactive) in experiment [5]. In addition, the inhibition in experiment [3] is -4.36% (inactive); in experiment [4], -4.72% (inactive). The call in [6] was inactive. Further, the nuclear beta-catenin stimulation was 0.1% (inactive) in experiment [7] (at 10 µM) and 2.1% in experiment [7] (stimulation, at 2 µM). The insulin secretion stimulation in [8] was 4.1% (inactive). Besides, in experiment [9], the viability decrease is 4.4% (inactive). Moreover, the tube area decrease in experiment [10] was -8.9% (inactive). The GLP1 secretion stimulation in experiment [11] was 2.5% (inactive). In experiment [12], the inhibition of viability is -1% (inactive). Further, the viability decrease (inhibition) in [13] was 4.3% (inactive); in experiment [14] it was -6.2% (inactive).

As for `CCOC(=O)C1=C(C)NC(C)=C(C(=O)OCC)C1c1ccccc1/C=C/C(=O)OC(C)(C)C`, the parasite load remaining in experiment [1] was -0.13% (active) and 24.4% (inactive). Besides, in [1], the viability was 74.1% and 104%. Further, the fluorescence ratio in experiment [2] and in experiment [5] was 0.9 (inactive) in each case. The results for the inhibition in [3] and in [4] were 3.28% (inactive) and 3.54% (inactive), respectively. Besides, the z-score in experiment [6] was -0.248 (inactive). Besides, the nuclear beta-catenin stimulation in experiment [7] (at 10 µM) is 3% (inactive); in experiment [7] (stimulation, at 2 µM), 1.2%. Also, the insulin secretion stimulation in experiment [8] is 0.3% (inactive). For the same compound, in [9], the viability decrease was 117% (active). In experiment [10], the tube area decrease was 101% (active). For the same compound, the GLP1 secretion stimulation in [11] was -0.4% (inactive). For the same compound, the inhibition of viability in experiment [12] is 124% (active). The figures for the viability decrease (inhibition) in experiment [13] and in experiment [14] were 158% (active) and 101% (active), respectively.

Regarding `O=C(O)CCNC(=O)c1ccc(N=Nc2ccc(O)c(C(=O)O)c2)cc1`, the parasite load remaining in [1] is 105% (inactive) and 63.3% (inactive). The viability in experiment [1] is 90.8% and 75.1%. Further, the values for the fluorescence ratio in experiment [2] and in experiment [5] were 0.93 (inactive) and 0.94 (inactive), respectively. Further, the inhibition in [3] is -2.84% (inactive); in [4] it was 1.97% (inactive). Besides, the result in [6] was inactive. For the same compound, the nuclear beta-catenin stimulation is 0.8% (inactive) in experiment [7] (at 10 µM) and 0.3% in experiment [7] (stimulation, at 2 µM). Besides, the insulin secretion stimulation in experiment [8] was 5.4% (inactive). Further, the viability decrease in experiment [9] was 5.2% (inactive). Also, the tube area decrease in experiment [10] is 11.5% (inactive). Further, the GLP1 secretion stimulation in [11] is 1.6% (inactive). In experiment [12], the inhibition of viability was 6.1% (inactive). The viability decrease (inhibition) in experiment [13] is 57.8% (active); in experiment [14], 6.7% (inactive).

In the case of `C[C@H]1COc2c(C3(N)CC3)c(F)cc3c(=O)c(C(=O)O)cn1c23`, the parasite load remaining in experiment [1] is 143% (inactive) and 21.7% (inactive). Also, the viability in [1] is 89.8% and 67.5%. In addition, the fluorescence ratio in experiment [2] is 1.05 (inactive); in [5], 1.02 (inactive). For the same compound, the inhibition in [3] was 5.15% (inactive); in experiment [4], -0.1% (inactive). In addition, the z-score in experiment [6] was 0.653 (inactive). Moreover, the nuclear beta-catenin stimulation in experiment [7] (at 10 µM) is 1.2% (inactive); in experiment [7] (stimulation, at 2 µM), 0.2%. Moreover, the insulin secretion stimulation in experiment [8] was -0.9% (inactive). Besides, the viability decrease in experiment [9] is -4.4% (inactive). Further, the tube area decrease in experiment [10] is 2.8% (inactive). In addition, the GLP1 secretion stimulation in experiment [11] is 4.2% (inactive). For the same compound, the inhibition of viability in experiment [12] was -19.1% (inactive). In addition, the values for the viability decrease (inhibition) in [13] and in experiment [14] were 43.9% (inactive) and 24.9% (inactive), respectively.

Regarding `CC(Oc1c(Cl)cccc1Cl)C1=NCCN1` (centres undefined), in experiment [1], the parasite load remaining was 53.2% (inactive) and 28% (inactive). The viability in experiment [1] is 69% and 138%. The figures for the fluorescence ratio in experiment [2] and in experiment [5] were 0.98 (inactive) and 0.95 (inactive), respectively. The inhibition was -8.08% (inactive) in experiment [3] and -3.54% (inactive) in experiment [4]. Also, in [6], the z-score was 0.439 (inactive). Besides, the nuclear beta-catenin stimulation in experiment [7] (at 10 µM) was -2.3% (inactive); in experiment [7] (stimulation, at 2 µM), 0.3%. The insulin secretion stimulation in experiment [8] was 2.3% (inactive). In experiment [9], the viability decrease is -16.2% (inactive). For the same compound, the tube area decrease in [10] is -28.5% (inactive). The GLP1 secretion stimulation in experiment [11] was -2.9% (inactive). Also, in [12], the inhibition of viability was 31.3% (inactive). Moreover, the figures for the viability decrease (inhibition) in experiment [13] and in experiment [14] were 12.5% (inactive) and 61.6% (active), respectively.

As for `CC1CCN(CCCC(=O)c2ccc(F)cc2)CC1`, the parasite load remaining in experiment [1] is 55.3% (inactive). For the same compound, the viability in experiment [1] amounted to 68.6%. The fluorescence ratio in experiment [2] was 1 (inactive); in experiment [5], 0.99 (inactive). Besides, the inhibition in experiment [3] is -3.71% (inactive); in experiment [4], 1.97% (inactive). Moreover, the z-score in experiment [6] was 1.36 (inactive). The nuclear beta-catenin stimulation in experiment [7] (at 10 µM) was 1.8% (inactive); in experiment [7] (stimulation, at 2 µM), 0.7%. The insulin secretion stimulation in [8] is 8.9% (inactive). The viability decrease in experiment [9] was 5.7% (inactive). Moreover, in experiment [10], the tube area decrease was 10.4% (inactive). Moreover, the GLP1 secretion stimulation in experiment [11] was -0.3% (inactive). Besides, the inhibition of viability in experiment [12] was 45.7% (inactive). For the same compound, the viability decrease (inhibition) in experiment [13] was 23.2% (inactive); in [14], 37.1% (inactive).

With `COc1ccc(CN2CCN(C(c3ccc(F)cc3)c3ccc(F)cc3)CC2)c(OC)c1OC`, the parasite load remaining in experiment [1] was 0.425% (inactive) and 2.35% (inactive). Further, the viability in [1] was 59.6% and 66%. Besides, the fluorescence ratio in experiment [2] is 1 (inactive); in [5], 0.91 (inactive). Moreover, the inhibition in experiment [3] was 1.19% (inactive); in [4], 7.6% (inactive). In addition, the z-score in experiment [6] was 0.136 (inactive). The nuclear beta-catenin stimulation in experiment [7] (at 10 µM) was 8.4% (inactive); in experiment [7] (stimulation, at 2 µM), 5.6%. Further, the insulin secretion stimulation in [8] was 1.6% (inactive). Further, the viability decrease in experiment [9] was 108% (active). In [10], the tube area decrease is -1.5% (inactive). The GLP1 secretion stimulation in [11] is 2.3% (inactive). Further, in experiment [12], the inhibition of viability was 110% (active). Further, the viability decrease (inhibition) in experiment [13] was 133% (active); in [14] it was 101% (active).

For `CCCN1CCCC[C@H]1C(=O)Nc1c(C)cccc1C`, the parasite load remaining in [1] was 68.8% (inactive). For the same compound, the viability in experiment [1] is 69.6%. Also, the fluorescence ratio in experiment [2] is 0.98 (inactive); in experiment [5] it was 0.92 (inactive). The inhibition was -5.46% (inactive) in [3] and -2.76% (inactive) in experiment [4]. Moreover, the z-score in experiment [6] is 0.543 (inactive). The nuclear beta-catenin stimulation in [7] (at 10 µM) is 0.3% (inactive); in experiment [7] (stimulation, at 2 µM) it was -1.3%. Besides, in [8], the insulin secretion stimulation is 31% (active). The viability decrease in experiment [9] is -8% (inactive). In experiment [10], the tube area decrease was -2.1% (inactive). For the same compound, the GLP1 secretion stimulation in experiment [11] was 3.3% (inactive). The inhibition of viability in experiment [12] is 3.1% (inactive). In addition, the viability decrease (inhibition) in experiment [13] is -17% (inactive); in experiment [14] it was 6.9% (inactive).

Turning to `Cn1c(NCCN(CCO)CCCc2ccc([N+](=O)[O-])cc2)cc(=O)n(C)c1=O`, the parasite load remaining in experiment [1] is 109% (inactive) and 18.9% (inactive). Also, the viability in experiment [1] was 77.5% and 73.5%. Also, the fluorescence ratio in experiment [2] was 0.99 (inactive); in [5] it was 0.97 (inactive). Moreover, the inhibition in experiment [3] was 0.4% (inactive); in experiment [4] it was 1.44% (inactive). Moreover, the z-score in experiment [6] is 0.0586 (inactive). The nuclear beta-catenin stimulation in [7] (at 10 µM) is 0.1% (inactive); in experiment [7] (stimulation, at 2 µM) it was 0.3%. Besides, the insulin secretion stimulation in experiment [8] was -5.7% (inactive). Further, the viability decrease in experiment [9] was 38.3% (inactive). In addition, the tube area decrease in experiment [10] was 1.8% (inactive). Besides, the GLP1 secretion stimulation in experiment [11] was 2.9% (inactive). Further, the inhibition of viability in experiment [12] was 26.6% (inactive). In addition, the viability decrease (inhibition) in [13] was 44.3% (inactive); in [14] it was 14.1% (inactive).
